We go through 40 compounds from PubChem BioAssay.

Usually inhibition stands for the drop in the measured response relative to a control, in per cent.

Unmarked numbers belong to inactive results. No rule for the calls is given here.

Sequence of Pantothenate synthetase (Mycobacterium tuberculosis (strain ATCC 25618 / H37Rv)) (P9WIL5 whole entry, looked up): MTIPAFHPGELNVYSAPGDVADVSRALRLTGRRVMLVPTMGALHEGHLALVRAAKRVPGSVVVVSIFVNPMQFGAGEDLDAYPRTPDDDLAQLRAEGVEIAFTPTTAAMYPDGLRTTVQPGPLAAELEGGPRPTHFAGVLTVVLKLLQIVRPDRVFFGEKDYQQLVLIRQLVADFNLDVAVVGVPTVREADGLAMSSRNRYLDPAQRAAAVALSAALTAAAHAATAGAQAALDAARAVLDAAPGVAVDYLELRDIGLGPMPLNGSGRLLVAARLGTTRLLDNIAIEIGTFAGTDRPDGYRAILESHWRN

The assay has as its target Pantothenate synthetase (Mycobacterium tuberculosis (strain ATCC 25618 / H37Rv)) (UniProt P9WIL5). Kind of assay: Recombinant Mtb pantothenate synthetase (PanC) inhibitors, coupled enzyme, confirmatory (AID 375).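 Also: 0% = full reaction with vehicle and 100% = no enzyme background.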 Conditions: coupled enzyme assay; at 10 µM, active compounds read high.
With `Cc1cccc(-n2c(N)c(C(=O)N3CCN(C)CC3)sc2=S)c1`, the inhibition was 1%. As to `COc1ccc(C)cc1NC(=O)CN1CCN(S(=O)(=O)c2ccc(Cl)cc2)CC1`, the inhibition was 0%. Then `Cc1cc(N2C(=O)CC(N3CCN(c4ccc(C(=O)c5cccs5)cc4)CC3)C2=O)no1` (stereo not given), with 0%. With `CCn1c(C(Cc2ccccc2)NC(=O)COC)nc2ccccc21` (stereo not given), the inhibition is 0%.

With `CCN(C(=O)c1cc(Cl)ccc1OC)C1CCCCC1`, the inhibition is 0%. Take `COCCn1c(SCC(=O)Nc2sc(C)c(C)c2C#N)nnc1C(C)C`: the inhibition was 0%. The value for `O=C(NCc1ccco1)c1cc2sccc2n1Cc1ccccc1` was 0%. As for `CN1C(=S)SC(C)(NO)C1(C)C` (stereo not given), the inhibition was 0%. Then `COc1ccccc1NC(=O)NC(N)=O`, with 0%; and `Cc1cc(C)nc(NC(=O)c2ccc(OC(C)C)cc2)n1`, with 0%; and `COc1cccc2cc(C(=O)N3CCc4ccccc43)c(=O)oc12`, with 1%.

In the case of `O=C(c1cc2n(n1)C(C(F)(F)F)CC(c1ccc(Cl)cc1)N2)N1CCCC1` (stereo not given), the inhibition was 5%. The value for `COCCn1c(C)cc(C(=O)COC(=O)c2n[nH]c3ccccc23)c1C` was 1%; that for `CCCCCC1CC(CC(=O)O)C(=O)O1` (stereo not given) was 6%; that for `O=C(O)C(c1ccccc1)N1CCCC1` (stereo not given) was 0%. For `Cn1c(=O)c(=O)n(C)c2cc(S(=O)(=O)CCC(=O)N3CCOCC3)ccc21`, the inhibition is 0%. For `O=C(COC(=O)CSc1nnc(-c2ccc(Cl)cc2)o1)NCc1ccc2c(c1)OCO2`, the inhibition was 12%. The value for `COCCNc1oc(-c2ccc(C)cc2)nc1C#N` was 0%.

For the compound `O=C(O)C1C2CCC(O2)C1C(=O)Nc1cccc(F)c1` (stereo not given), the inhibition was 1%. Regarding `Cc1ccc2[nH]c(=O)c3cc(C(=O)NCCN4CCN(C)CC4)sc3c2c1`, the inhibition is 0%. Then `O=C(CCN1CCN(C(=O)c2ccco2)CC1)Nc1ccc(F)cc1`, with 2%; and `O=C(CSc1nnnn1-c1ccccc1)Nc1nsc(-c2ccc(Cl)cc2)n1`, with 0%; and `Cc1ccccc1-c1nc(CN2CCC(C(=O)NCCCN3CCOCC3)CC2)c(C)o1`, with 5%. As to `Cn1cnnc1Sc1nc2c(c(=O)n(C)c(=O)n2C)n1Cc1ccccc1Cl`, the inhibition was 0%. Turning to `O/N=C/c1ccc(OCC(O)COc2ccc(/C=N/O)cc2)cc1`, the inhibition is 0%.

`CCOc1ccccc1N(CC(=O)NC1CCCC1)C(=O)CCCC(=O)Nc1ccccn1`: the inhibition was 5%. As to `O=C(O)CCn1[nH]c(=O)ccc1=O`, the inhibition is 0%.

As to `CC(C)(C)OC(=O)NCCc1nnc(SCC(=O)c2ccc(Cl)cc2)o1`, the inhibition was 0%.

Take `O=C(c1cc2ccccc2oc1=O)N1CCN(c2ccc(N3CCOCC3)nn2)CC1`: the inhibition was 0%. On to `O=C(CN1C(=O)CCSc2ccccc21)Nc1ccc2c(c1)OCO2`, for which the inhibition was 2%. Then `Cc1cc(=O)[nH]c(=S)n1-c1ccccc1`, with 17%. Then `Cc1cc(C)c2c(=O)n(CC(=O)NCCCN3CCOCC3)sc2n1`, with 1%; and `CCc1c(C)n([O-])c2c([n+]1=O)CCC2`, with 0%. `O=S(=O)(NCCc1csc(-c2ccccc2)n1)c1ccc2c(c1)OCCO2`: the inhibition is 4%.

For `CCOC(=O)COc1ccc(S(=O)(=O)Nc2ccc3c(c2)OCO3)cc1`, the inhibition is 2%.

As for `O=C(OCC(=O)c1cccs1)C1=COCCO1`, the inhibition is 0%. Then `COc1ccc(C(=O)Nc2nc(C)c(C(=O)N(C)C)s2)cc1OC`, with 0%. Then `CS(=O)(=O)N(CC(=O)N1CCN(c2cccc(Cl)c2)CC1)C1CCCCC1`, with 0%; and `CCOC(=O)N1CCN(C(=O)c2ccc3nc4cc(Cl)ccc4c(=O)n3c2)CC1`, with 8%. Take `COc1ccc(N2CCN(C(=O)COc3ccc4ccccc4c3)CC2)cc1`: the inhibition was 2%.
